Results filed as inconclusive are left out. Entries that show only a call come without a potency. Active and inactive are the calls of the source. The call rests on the fitted dose curve; in most records, active means well fitted cell-killing curve with a large enough effect in the repeat runs; inconclusive means weak or mixed curves, or effect the other way; inactive means flat fitted curve, though single readings scatter.
Experiment: qHTS assay to identify small molecule agonists of the androgen receptor (AR) signaling pathway in the presence of an antagonist - cell viability counter screen (AID 1259379); further: nearly all actives have a fitted effect of over 25% in size
Details: MDA-kb2 viability, CellTiter-Fluor, 16 h; series mostly up to 92.4 µM
Description: National Center for Advancing Translational Sciences [NCATS]
NIH Chemical Genomics Center [NCGC]
U.S. Environmental Protection Agency [EPA]
National Institutes of Environmental Health Sciences [NIEHS]
National Toxicology Program [NTP]
U.S. Food and Drug Administration [FDA]
Androgen receptor (AR) is an important member of nuclear receptor family. Its signaling plays a critical role in AR-dependent prostate cancer and other androgen related diseases. Considerable attention has been given in the past decades to develop methods to study and screen for the environmental chemicals that have the potential to interfere with metabolic homeostasis, reproduction, developmental and behavioral functions. Therefore AR binding assay for screening against androgen agonists and antagonists can be used to identify potential endocrine disruptors.
MDA-kb2 cells (from ATCC, deposited by Wilson et al.) are human breast carcinoma cells that were stably transfected with a luciferase reporter gene under control of the MMTV promoter that contains response elements for both androgen receptor (AR) and glucocorticoid receptor (GR). This particular screening for measuring luciferase reporter gene activity using MDA-kb2 cells against Tox21 10K library compounds is a confirmation study on agonist mode screening in the presence of AR-antagonist compound (Nilutamide) at 3.0uM final concentration. The cytotoxicity of the compounds was tested in parallel by measuring the cell viability using CellTiter-Fluor assay system (Promega, Madison, WI) in the same wells.
Tox21 Assay Protocol Summary:
MDA-kb2 cells (cells cultured without CO2) were dispensed at 3,000 cells/well in 4uL of culture medium into white wall/solid-bottom 1536-well plates (Corning Life Sciences, Corning, NY) using a Multidrop Combi (Thermo Fisher Scientific Inc., Waltham, MA) dispenser. The assay plates were incubated at 37C and 0% CO2 for 5hr. One uL of 3.0uM (final concentration) Nilutamide or assay buffer was added using two separate tips of Flying Reagent Dispenser (FRD, Aurora Discovery, San Diego, CA). Then 23nL of compounds dissolved in DMSO at 15 concentrations and positive controls were transferred to the assay plates using a Pintool station (Wako, San Diego, CA). The assay plates were incubated at 37C and 0% CO2 for 16 hr. After 15hr incubation at 37C, 1uL/well CellTiter-Fluor reagent (Promega Corporation) was added to each well of the assay plates using FRD. After 1hr incubation at 37C and 0% CO2, the fluorescence signal was measured using a ViewLux plate reader (PerkinElmer, Shelton, CT).

SMILES	Potency	activity change, negative = cytotoxicity
OCCCCC(O)CO (stereo not given)	inactive	–
COP(=O)(OC)OC(c1ccc(Cl)cc1)P(=O)(OC)OC (stereo not given)	inactive	–
O=C(O)c1cc(Cl)cc([N+](=O)[O-])c1Cl	inactive	–
Cc1nc2n(c(=O)c1CCN1CCC(c3noc4cc(F)ccc34)CC1)CCC[C@H]2O	–	-2.37% [at 19 µM] (inactive)
CCCN1C[C@H](CSC)C[C@@H]2c3cccc4[nH]cc(c34)C[C@H]21	inactive	–
Cc1c(I)c(=O)n(-c2ccccc2)n1C	inactive	–
C=C(C)C(=O)OCc1ccccc1	inactive	–
N[C@@H](CCC(=O)N[C@@H](CS)C(=O)NCC(=O)O)C(=O)O	–	-2.43% [at 19 µM] (inactive)
CCCCC(CC)COCCO (stereo not given)	inactive	–
CC(CC=O)CCCC(C)(C)O (stereo not given)	inactive	–
CC(C)(C)c1cc(CCC(=O)NN)cc(C(C)(C)C)c1O	inactive	–
COC(=O)CCCCCCCC(=O)OC	inactive	–
C[C@H](N)[C@H](O)c1cccc(O)c1	inactive	–
COC(=O)C1CC(=O)C(C(=O)OC)CC1=O (stereo not given)	–	2.46% [at 8.39 µM] (inactive)
CC[C@H](C)C(=O)O[C@H]1C[C@H](O)C=C2C=C[C@H](C)[C@H](CC[C@@H](O)C[C@@H](O)CC(=O)O)[C@H]21	inactive	–
BrCc1cccc(Oc2ccccc2)c1	inactive	–
CN(C)C(=O)CNC(=O)Cc1ccccc1	inactive	–
Cc1cc(NC(=O)C2=C(O)c3ccccc3S(=O)(=O)N2C)no1	inactive	–
CN1CCN(CC(=O)N2c3ccccc3C(=O)Nc3cccnc32)CC1	–	-6.25% [at 8.39 µM] (inactive)
CCCCCCCCOS(=O)(=O)O	inactive	–

SMILES	Potency	activity change, negative = cytotoxicity
COc1ccc(C2CNC(=O)C2)cc1OC1CCCC1 (stereo not given)	inactive	–
O=C(Nc1ccc(Cl)c(Cl)c1)C1CC1	inactive	–
CC(=O)Nc1cccc(C)c1	inactive	–
CC(C)N(c1ccccc1)C(C)C	inactive	–
CC(C)(C)NC(N)=O	inactive	–
CCCCOC(=O)c1ccccc1	inactive	–
CCC(C)(CCC(C)C)C(=O)O (stereo not given)	inactive	–
Cc1cc2cc3c(C)cc(=O)oc3c(C)c2o1	inactive	–
CCOCCOC(=O)/C=C/c1ccc(OC)cc1	inactive	–
CCCC(=O)C(C)=O	inactive	–
CC(=O)OC(C)OC(=O)C(C)c1ccc(-c2ccccc2)c(F)c1 (stereo not given)	inactive	–
OC[C@H](Cc1cccc(O)c1)[C@H](CO)Cc1cccc(O)c1	inactive	–
OCCN(CCO)c1cccc(Cl)c1	inactive	–
Cc1ccc2c(c1)OCC(=O)CO2	inactive	–
CN1C(C)(C)CCCC1(C)C	inactive	–
O=C(NCCc1c[nH]c2ccccc12)c1cccnc1	inactive	–
CC1(C)S[C@@H]2[C@H](N=CN3CCCCCC3)C(=O)N2[C@H]1C(=O)O	inactive	–
CC(S)C(=O)NCC(=O)O (stereo not given)	inactive	–
COCCOCCOCCOCCO	inactive	–
O=C(OCC(COC(=O)c1cccnc1)(COC(=O)c1cccnc1)COC(=O)c1cccnc1)c1cccnc1	inactive	–

From PubChem BioAssay (Tox21)
